In the library only some 2.5% were active in any assay of this set; here they are far more common.
EWS-Fli inh: blocks EWS/Fli oncoprotein-driven transcription; A673 NR0B1-luciferase reporter, viability-normalised; inhibition, % at 12.6 µM; actives 0.67% (n = 350,000);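 active = mean inhibition of at least 50% after viability correction, with every replicate also passing that limit; inconclusive = mean reaches 50% but only one of two replicates passes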;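 also: firefly luciferase signal divided by Alamar Blue viability fluorescence both relative to DMSO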
LGR2 antag: Drosophila LGR2 receptor signaling inhibition. actives 0.35% (n = 380,000). HEK293 LGR2, CRE-luciferase, bursicon-stimulated, 4 h. inhibition, % at 9.99 µM;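 active = drop in luminescence signal, shown as inhibition above about 50% in the replicate tests, limit read from the data, passing the limit was not always enough; inconclusive = probably only some replicates passing the limit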;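 also: agonist challenge used bursicon conditioned medium at about half maximal strength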
LMP1 NFkB inh: reduces LMP1-driven NF-kappaB luciferase signal; LMP1-induced NF-kappaB luciferase reporter cells, luminescence; inhibition, % at 12.5 µM; actives 0.69% (n = 350,000); AID 504558; in the data active = inhibition above about 41%; inconclusive = no clear call, values can overlap the other calls;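 also: 0% = neutral control wells and 100% = reference inhibitor control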
TROY NFkB inh: blocks TROY-dependent signaling in reporter cells | Q293 LMP1-TROYcd NF-kB luciferase reporter, 4 h | inhibition, % at 10 µM | actives 0.98% (n = 360,000);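 active = compounds whose plate-normalised and pattern-corrected inhibition of the luciferase reporter signal at the single screening dose is 50% or more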
TWEAK-Fn14 inh: inhibitors of TWEAK-Fn14 interaction signaling. actives 2% (n = 360,000). inhibition, % at 10 µM. TWEAK-stimulated Fn14 reporter cells, luciferase luminescence, 8 h; in the data active = inhibition above about 50%
* hit, by the source's call; ? = inconclusive; . = no result given; ! = not active in a repeat.

SMILES | EWS-Fli inh | LGR2 antag | LMP1 NFkB inh | TROY NFkB inh | TWEAK-Fn14 inh
Cc1cc(C(=O)COC(=O)C2=COCCO2)c(C)n1-c1ccc2c(c1)OCO2 | . | . | -35 | -21 | -11
CCC/C(=C1/c2ccccc2C(=O)N1c1ccccc1)c1ccc2c(c1)OCCO2 | 62* | -3 | -3 | 11 | 13
C[C@@H]1CN([C@@H](C)CO)S(=O)(=O)c2ccc(-c3ccccc3)cc2O[C@@H]1CN(C)Cc1ccncc1 | -4 | 8 | . | . | .
CCOC(=O)N1CCC(Nc2ncnc3c2cnn3-c2ccc(Cl)cc2)CC1 | -33 | -6 | -3 | 50* | 49
CCOc1ccc(NS(=O)(=O)c2ccc(SC)cc2)cc1 | . | . | 8 | . | 81*
Nc1ccn([C@@H]2O[C@H](CO)[C@@H](O)[C@@H]2O)c(=O)n1 | 43 | 3 | 53* | 3 | -25
Cc1cc(C(=O)CSc2nnc(-c3cccs3)n2Cc2ccccc2)c(C)n1C | . | . | -1 | -17 | 11
O=C(Nc1ccc2c(c1)OCCO2)C1CCN(S(=O)(=O)c2cccs2)CC1 | . | . | 7 | 29 | 35
COc1ccc(N/C(N)=N/c2nc(C)cc(=O)[nH]2)cc1 | -2 | 7 | 86* | -7 | -10
O=C(OCn1ncc(Cl)c(Cl)c1=O)c1ccccc1Cl | . | . | 86* | 73* | 104*
CC1OC(CC(=O)O)CC2=C1C(=O)c1c(O)cccc1C2=O (configuration not stated) | 32 | 99* | 88* | 64* | 106*
CC(C)C[C@@H]1COCc2cn(nn2)CC[C@H](Cc2ccccc2)C(=O)N1 | 4 | -5 | . | . | .
COc1ccc(C(=O)N2C[C@H]3[C@@H](c4ccccc42)[C@H](CO)N3C(=O)c2ccc(F)cc2)cc1 | -5 | 6 | . | . | .
CC1(C)CC(=O)C=C(c2ccc(Oc3ccccc3)cc2)C1=O | -28 | -19 | -2 | -30 | -10
COc1ccc(C(=O)Nc2ccc(C)cn2)c(OC)c1 | . | . | 75* | 76* | 102*
N#Cc1ccc(C#Cc2ccc3oc4ccccc4c(=O)c3c2)cc1 | -27 | 0 | 2 | 8 | -22
O=C(CCN1C(=O)S/C(=C\c2ccccc2)C1=O)N1CCCCC1 | -42 | -6 | -11 | -44 | -15
Brc1ccc(C2=Nn3c(nnc3-c3n[nH]c4c3CCC4)SC2)cc1 | . | . | 26 | 20 | 60*
O=C(O)c1cccc2cc(-c3ccccc3)oc(=O)c12 | -12 | 0 | 2 | -21 | -6
Cc1cc(OCc2cc(C(=O)N3CCC(Oc4cccnc4)CC3)no2)cc(C)c1Cl | . | 19 | -3 | 50* | 27
Cc1nc(S(=O)(=O)N2CCN(Cc3cccc(OCCO)c3)CC2)cn1C | 2 | . | . | . | .
COc1ccc(C(=O)c2c(C(F)(F)F)oc3c2C(=O)c2ccccc2C3=O)cc1OC | . | . | 24 | 51* | 58*
Cc1cc(C(F)(F)F)nn1CC(=O)N1CCCCC1C (configuration not stated) | . | . | -1 | . | 83*
COCC#Cc1ccc([C@@H]2[C@@H](CO)N3C(=O)CN(C(=O)C4CCOCC4)C[C@H]23)cc1 | -2 | -14 | . | . | .
Cc1onc(-c2ccccc2)c1C(=O)OCC(=O)Nc1ccc(OC(F)(F)F)cc1 | 3 | 24 | 0 | 52* | 15
SMILES | EWS-Fli inh | LGR2 antag | LMP1 NFkB inh | TROY NFkB inh | TWEAK-Fn14 inh
CCCNC(=O)C[C@H]1CC[C@@H]2[C@@H](COc3ccc(NC(=O)c4cccc(OC)c4)cc3C(=O)N2C)O1 | -7 | -1 | . | . | .
COc1cc(OC)c2c(-c3cccc(/C=C/c4ccc(F)cc4)c3)cc(=O)oc2c1 | -80 | -71 | -21 | -76 | -13
Cc1csc(NC(=O)c2cc3c(s2)-c2ccccc2OC3)n1 | -38 | -88 | -38 | 11 | 36
CN1CCN(c2ccc(NC(=O)COc3ccccc3[N+](=O)[O-])cc2)CC1 | -11 | 7 | -6 | -9 | -17
Cc1ccc(Sc2c(O)c3ccccc3n(C)c2=O)cc1 | -3 | 7 | 9 | 25 | -1
COc1ccc2c(c1)C(c1ccc(C)o1)=NNC(c1ccccc1)=N2 | -5 | -8 | 43* | -12 | -16
C[C@H]1CCCCO[C@H](CN(C)C(=O)Nc2ccc(C(F)(F)F)cc2)[C@@H](C)CN([C@@H](C)CO)C(=O)c2cc(NC(=O)NC3CCCCC3)ccc2O1 | 6 | 12 | . | . | .
CCN(CC)Cc1cc(Nc2ccnc3cc(Cl)ccc23)ccc1O | 16 | -7 | 57*! | -15 | -61

Bioassay records (PubChem)
